# Records with an inconclusive call do not appear. The source made the active and inactive calls. Unless noted, calls come from the whole dose curve; as a rule, active = well fitted curve in the direction sought with a large enough effect; inconclusive = small, poorly fitted or top-dose-only effect, or another doubt; inactive = no such curve, though single readings can be large; an effect the other way counts as inactive or inconclusive.
# How the values were obtained:
# [1] = qHTS for differential inhibitors of proliferation of Plasmodium falciparum line 3D7 (AID 1876); note: potency is the fitted concentration of half-maximal effect
# [2] = target: RecQ-like DNA helicase BLM (Homo sapiens) (UniProt P54132); test: qHTS Validation Assay for Inhibitors of Bloom's syndrome helicase (BLM) (AID 2364);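 note: plate controls were DMSO vehicle for no effect and enzyme-free control for full effect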
# Chain of RecQ-like DNA helicase BLM (Homo sapiens) (P54132 whole entry, looked up): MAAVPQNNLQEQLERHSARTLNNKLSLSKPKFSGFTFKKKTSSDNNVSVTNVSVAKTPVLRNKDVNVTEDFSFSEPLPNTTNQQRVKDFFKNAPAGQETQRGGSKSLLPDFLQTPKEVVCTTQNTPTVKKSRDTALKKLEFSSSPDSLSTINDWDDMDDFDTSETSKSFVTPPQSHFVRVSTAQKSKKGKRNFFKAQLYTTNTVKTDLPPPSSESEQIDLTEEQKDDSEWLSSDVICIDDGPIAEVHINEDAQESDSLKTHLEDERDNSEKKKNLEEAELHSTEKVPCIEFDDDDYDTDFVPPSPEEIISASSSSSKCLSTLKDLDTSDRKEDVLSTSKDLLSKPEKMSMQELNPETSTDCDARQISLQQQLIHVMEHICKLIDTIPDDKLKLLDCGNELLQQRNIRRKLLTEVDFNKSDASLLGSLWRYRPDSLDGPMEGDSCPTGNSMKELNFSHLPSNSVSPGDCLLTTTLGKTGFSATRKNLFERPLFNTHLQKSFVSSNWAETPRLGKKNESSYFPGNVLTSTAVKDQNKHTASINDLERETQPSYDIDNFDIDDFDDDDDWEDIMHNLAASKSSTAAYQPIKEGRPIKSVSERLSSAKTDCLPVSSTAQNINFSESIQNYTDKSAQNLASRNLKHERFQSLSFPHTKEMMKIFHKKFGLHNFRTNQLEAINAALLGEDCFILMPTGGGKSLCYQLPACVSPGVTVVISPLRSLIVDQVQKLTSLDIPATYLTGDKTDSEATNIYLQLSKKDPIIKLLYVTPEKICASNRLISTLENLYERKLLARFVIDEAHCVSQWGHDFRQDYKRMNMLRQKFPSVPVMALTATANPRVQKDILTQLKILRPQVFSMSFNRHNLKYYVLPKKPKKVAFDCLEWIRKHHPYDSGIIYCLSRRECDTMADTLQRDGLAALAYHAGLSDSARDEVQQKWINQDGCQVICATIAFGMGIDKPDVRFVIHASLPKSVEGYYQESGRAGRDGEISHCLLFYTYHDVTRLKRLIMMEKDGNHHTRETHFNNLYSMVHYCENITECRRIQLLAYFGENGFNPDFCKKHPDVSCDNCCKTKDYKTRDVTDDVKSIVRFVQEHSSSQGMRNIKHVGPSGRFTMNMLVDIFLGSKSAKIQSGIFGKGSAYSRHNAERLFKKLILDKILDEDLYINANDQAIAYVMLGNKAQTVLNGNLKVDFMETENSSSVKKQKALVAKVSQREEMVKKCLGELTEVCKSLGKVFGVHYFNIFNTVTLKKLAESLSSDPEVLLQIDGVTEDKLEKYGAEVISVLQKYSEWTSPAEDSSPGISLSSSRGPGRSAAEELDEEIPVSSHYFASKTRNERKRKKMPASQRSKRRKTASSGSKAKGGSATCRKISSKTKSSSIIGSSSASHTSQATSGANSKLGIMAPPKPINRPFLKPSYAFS
# Summary of the method: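 Forked 20-bp duplex substrate (200 nM, TAMRA/BHQ-2) plus 2 mM ATP added after 15 min compound preincubation with 50 nM enzyme, pH 8.0, poly(dI-dC) 2.5 ug/ml. Strand separation followed by fluorescence (525/598 nm) over 2 h, normalized to enzyme-free and DMSO controls.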
# [3] = target: Pyruvate kinase (Leishmania mexicana) (UniProt Q27686); test: qHTS Validation Assay for Activators of Leishmania Mexicana Pyruvate Kinase (AID 959)
# Chain of Pyruvate kinase (Leishmania mexicana) (Q27686 2-499 E452W): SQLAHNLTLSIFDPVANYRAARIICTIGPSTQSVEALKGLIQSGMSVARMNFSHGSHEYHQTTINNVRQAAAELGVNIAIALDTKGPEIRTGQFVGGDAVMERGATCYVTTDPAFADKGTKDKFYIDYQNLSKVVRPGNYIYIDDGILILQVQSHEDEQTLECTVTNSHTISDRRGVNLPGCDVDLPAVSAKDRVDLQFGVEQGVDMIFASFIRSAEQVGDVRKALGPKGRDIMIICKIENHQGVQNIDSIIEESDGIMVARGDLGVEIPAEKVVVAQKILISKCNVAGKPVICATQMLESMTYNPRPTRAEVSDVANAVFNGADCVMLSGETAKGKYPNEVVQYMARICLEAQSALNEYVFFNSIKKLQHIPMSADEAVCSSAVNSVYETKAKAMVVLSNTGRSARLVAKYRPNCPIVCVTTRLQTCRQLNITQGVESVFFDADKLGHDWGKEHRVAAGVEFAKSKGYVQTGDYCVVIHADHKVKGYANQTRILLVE
# Summary of the method: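 Read-out: luminescence from PKLight stop/detection reagent, data normalized to DMSO. Reaction: 0.2 nM E451W LmPYK, 0.5 mM PEP, 0.1 mM ADP, pH 7.2, 1 h room temperature.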
# [4] = qHTS Assay for Modulators of Human Peripheral Myelin Protein 22 (PMP22) Expression/Activity (AID 1967; active = well fitted curve in the direction sought with a large enough effect in the signal ratio; the % refers to the signal ratio;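 note: 0% = untreated cells and 100% end not stated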)
# Summary of the method: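 Mouse MSC80 Schwann cells carrying Pmp22 promoter–green click beetle luciferase plus EF-alpha–red luciferase control, dosed 24 h at 37 °C. Dual-filter luminescence, overlap-corrected; %Activity from green/red ratio normalised to untreated cells, concentration-response curves fitted.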
# [5] = Validation screen for small molecules that induce DNA re-replication in MCF 10A normal breast cells (AID 463097); note: 0% is about no effect; nearly all actives have a fitted effect of over 60% in size
# Summary of the method: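 MCF 10A cells exposed to compound 48 hr at 37 C, 5% CO2, then Hoechst-stained 40 min. Laser-scanning imaging of nuclear DNA content (405 nm ex, 500-530 nm em); re-replication scored as rise in nuclei with elevated fluorescence intensity.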
# [6] = Quantitative high throughput screen for delayed death inhibitors of the malarial parasite plastid, 96 hour incubation (AID 488745);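 note: luciferase-expressing P. falciparum in erythrocytes at 2% hematocrit and 0.1% parasitemia; % is set by controls: 0 for no effect and ±100 for the full control effect; nearly all actives have a fitted effect of over 70% in size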
# Summary of the method: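 Infected erythrocytes were added to compound in Albumax-supplemented RPMI 1640 at 0.1% parasitemia and 2% hematocrit (final), incubated 96 h at 37 C under 5% CO2, then luciferase reagent was added and luminescence measured.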
# [7] = qHTS Assay for Identification of Small Molecule Antagonists for Thrombopoietin (TPO) Signaling Pathway (AID 918); settings: TPO-dependent cell signaling reporter, antagonist mode; note: potency is the fitted concentration of half-maximal effect; nearly all actives have a fitted effect of over 60% in size
# Summary of the method: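 Ba/F3 (murine, hTPO-R, GPIIb-luc reporter); overnight IL-3 withdrawal; cpd + TPO 26 pM final (EC50); 24 h 37 C/5% CO2; Steadylite luminescence after 10 min RT.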
# [8] = target: Luciferin 4-monooxygenase (Photinus pyralis) (UniProt P08659); test: Biochemical firefly luciferase enzyme assay for NPC (AID 624030);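 note: purified P. pyralis luciferase at 10 nM with luciferin and ATP substrate; 0% = DMSO and -100% = full luciferase inhibition by PTC124 control; nearly all actives have a fitted effect of over 70% in size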
# Chain of Luciferin 4-monooxygenase (Photinus pyralis) (P08659 whole entry, looked up): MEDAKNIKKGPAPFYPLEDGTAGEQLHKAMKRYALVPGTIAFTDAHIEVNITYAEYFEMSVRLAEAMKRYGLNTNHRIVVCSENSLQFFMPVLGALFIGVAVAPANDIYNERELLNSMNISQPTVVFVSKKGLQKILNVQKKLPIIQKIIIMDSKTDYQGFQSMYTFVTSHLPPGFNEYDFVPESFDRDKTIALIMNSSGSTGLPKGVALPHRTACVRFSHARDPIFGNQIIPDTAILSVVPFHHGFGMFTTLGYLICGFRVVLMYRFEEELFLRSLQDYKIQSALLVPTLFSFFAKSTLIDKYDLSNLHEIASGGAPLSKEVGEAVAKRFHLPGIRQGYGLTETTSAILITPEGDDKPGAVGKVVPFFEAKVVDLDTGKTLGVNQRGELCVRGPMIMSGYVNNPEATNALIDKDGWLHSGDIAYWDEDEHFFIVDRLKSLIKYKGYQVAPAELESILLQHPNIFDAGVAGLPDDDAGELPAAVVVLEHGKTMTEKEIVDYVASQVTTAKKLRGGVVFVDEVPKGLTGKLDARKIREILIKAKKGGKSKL
# Summary of the method: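 Direct inhibition of firefly luciferase enzyme (10 nM final, 50 mM Tris Acetate) assessed by luminescence within 5 minutes. Percent activity scaled between DMSO and PTC124 positive control, with concentration-effect curves classified by fit quality and response.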
# [9] = S16 Schwann cell PMP22 intronic element firefly luciferase assay (AID 624032); note: nearly all actives have a fitted effect of over 30% in size; note: potency is the fitted concentration of half-maximal effect
# Summary of the method: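 Luciferase reporter of PMP22 intronic-element expression in stably transfected S16 rat Schwann cells, read by ONE-Glo luminescence after 24 h compound exposure at 37 C. Activity scaled between DMSO (0%) and positive-control PTC124; concentration-effect curves quality-classified.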
# [10] = S16 Schwann cell PMP22 intronic element beta-lactamase assay (AID 624044; calls by dose curve;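 note: 0% = DMSO and -100% = potassium clavulanate positive control; nearly all actives have a fitted effect of over 15% in size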)
# Summary of the method: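 Rat S16 Schwann cells with beta-Lac driven by a PMP22 intronic element, compound-treated 24 h at 37 °C. LiveBLAzer FRET B/G read: 460 nm normalized to potassium clavulanate vs DMSO; 535 nm FRET as viability; concentration-effect curves classified.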
# 3D7 = test: qHTS profiling for inhibitors of Plasmodium falciparum proliferation (AID 504749); note: nearly all actives have a fitted effect of over 60% in size; note: potency is the fitted concentration of half-maximal effect; settings: P. falciparum in erythrocytes, SYBR Green DNA, 72 h; series mostly up to 28.7 µM
# Summary of the method: (§1)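 Infected RBCs, 0.3% parasitemia/2.5% Hct final; cpd 72 h, 37 C, 5% CO2; lysis buffer with saponin/triton/SYBR Green I, o/n RT dark; FI 485/535; norm. to artemisinin (0.29 uM) and DMSO.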
# CP260 = test: as above; settings: P. falciparum in erythrocytes, SYBR Green DNA, 72 h; series mostly up to 28.7 µM
# Summary of the method: as §1
# CP266 = test: as above; settings: P. falciparum in erythrocytes, SYBR Green DNA, 72 h; series mostly up to 28.7 µM
# Summary of the method: as §1
# CP315 = test: as above; settings: P. falciparum in erythrocytes, SYBR Green DNA, 72 h; series mostly up to 28.7 µM
# Summary of the method: as §1
# JCK = test: as above; settings: P. falciparum in erythrocytes, SYBR Green DNA, 72 h; series mostly up to 28.7 µM
# Summary of the method: as §1
# PC15 = test: as above; settings: P. falciparum in erythrocytes, SYBR Green DNA, 72 h; series mostly up to 28.7 µM
# Summary of the method: as §1
# PC49 = test: as above; settings: P. falciparum in erythrocytes, SYBR Green DNA, 72 h; series mostly up to 28.7 µM
# Summary of the method: as §1
# [11] = qHTS profiling of the MIPE4 collection as inhibitors of Plasmodium falciparum (3D7) proliferation (AID 743344; call rule not given here;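 note: scaled between DMSO vehicle wells and 0.29 µM artemisinin as full inhibition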); settings: P. falciparum 3D7 in erythrocytes, SYBR Green DNA fluorescence, 72 h; at 28.5 µM (top of the series) unless noted
# Summary of the method: (§2)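 Erythrocytes infected with P. falciparum (0.3% parasitemia, 2.5% hematocrit) incubated with compounds 72 h at 37 C, 5% CO2. Lysis with saponin/Triton buffer containing SYBR Green I, overnight at room temperature in the dark; DNA fluorescence (485/535 nm) normalised to 0.29 uM artemisinin and DMSO.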
# [12] = qHTS profiling of the MIPE4 collection as inhibitors of Plasmodium falciparum (DD2) proliferation (AID 743345; call rule not given here); settings: P. falciparum Dd2 in erythrocytes, SYBR Green DNA, 72 h; at 28.5 µM (top of the series) unless noted
# Summary of the method: as §2
# [13] = qHTS profiling of the MIPE4 collection as inhibitors of Plasmodium falciparum (HB3) proliferation (AID 743347; call rule not given here;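 note: plate controls were DMSO vehicle wells for no effect and artemisinin wells for full effect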); settings: P. falciparum HB3 in erythrocytes, SYBR Green DNA, 72 h; at 28.5 µM (top of the series) unless noted
# Summary of the method: as §2
smiles,measurement,setting,value
CN1CCc2cc(O)cc3c2C1Cc1ccc(O)c(O)c1-3 (stereo not drawn),Potency,[1],11.2 µM (active)
same,Potency,[2],inactive
N#CC(C#N)=Cc1ccc([N+](=O)[O-])c(O)c1,Potency,[3],20 µM (active)
same,outcome,[4],inactive
same,Potency,[5],inactive
same,Potency,[6],inactive
CN1[C@@H]2CC[C@H]1CC(O[C@@H](c1ccccc1)c1ccc(Cl)cc1)C2 (stereo partly drawn),Potency,[7],12.6 µM (active)
CC(C)[C@@]1(NC(=O)[C@H]2CC3c4cccc5[nH]cc(c45)C[C@H]3N(C)C2)O[C@@]2(O)C3CCCN3C(=O)[C@@H](Cc3ccccc3)N2C1=O (stereo partly drawn),Potency,[8],inactive
same,Potency,[9],5.1 µM (active)
same,Potency,[10],inactive
same,Potency,3D7,2.24 µM (active)
same,Potency,CP260,3.16 µM (active)
same,Potency,CP266,6.01 µM (active)
same,Potency,CP315,9.53 µM (active)
same,Potency,JCK,7.94 µM (active)
same,Potency,PC15,1.78 µM (active)
same,Potency,PC49,3.16 µM (active)
CCN1C[C@]2(COC)[C@H](O)C[C@H](OC)[C@]34C1C([C@H](OC)[C@H]23)[C@]1(OC(C)=O)C2[C@@H](OC(=O)c3ccccc3)C(O)(C[C@H]24)[C@@H](OC)[C@@H]1O,Potency,[8],inactive
same,Potency,[9],inactive
same,Potency,[10],inactive
same,Potency,3D7,inactive
same,Potency,CP260,inactive
same,Potency,CP266,inactive
same,Potency,CP315,inactive
same,Potency,JCK,inactive
same,Potency,PC15,inactive
same,Potency,PC49,inactive
Cc1ncc(C[n+]2csc(CCO)c2C)c(=O)[nH]1,"parasite growth, % of DMSO control",[11],96.7%
same,"parasite growth remaining, % of DMSO control (lower = more inhibition)",[12],104%
same,"growth, % of control",[13],73.2%
O=C1CC[C@@]2(O)[C@H]3Cc4ccc(O)c5c4C2(CCN3CC2CC2)[C@H]1O5,"parasite growth, % of DMSO control",[11],101%
same,"parasite growth remaining, % of DMSO control (lower = more inhibition)",[12],82%
same,"growth, % of control",[13],94.1%

# From PubChem BioAssay (NCATS)
